# Screening results from PubChem BioAssay.
# Giardia kill = Giardia lamblia killing | AID 540267 | Giardia lamblia trophozoite viability | activity change, % at 7.66 µM, hits read low | 0.15% of 340,000 active; in the data active = activity change below about -80%; inconclusive = between about -30% and that limit;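 note: parasites exposed to compound for two days anaerobically before the ATP read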
#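 Luminescent ATP signal served as the viability read-out, measured 15-30 min after adding ATP detection reagent to trophozoites that had been incubated with compounds for 48 hrs at 37 deg C anaerobically at 100 cells/well.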
# Coupling enz = counter-screen for Giardia aldolase inhibitors: coupling enzyme system | coupling enzyme system counterscreen, AmpLite Red fluorescence | activity change, negative = inhibition, % at 58.2 µM, hits read low | 0.67% of 290,000 active | AID 2472; in the data active = activity change below about -30%
#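 Fluorescence at 525 nm excitation and 598 nm emission measured inhibition of the coupled detection system without aldolase. Compounds (at 57.5 uM final) were preincubated 10 min at room temperature with coupling enzyme reagent before a 20 min substrate/AmpLite Red step.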
# Sfp PPTase inh = Sfp phosphopantetheinyl transferase inhibition. Q9F4F7. Biochemical Sfp PPTase activity, qHTS. Potency, µM, inactives show largest response in the series, negative = inhibition, most hits filed as inhibitors. 3.5% of 310,000 active. AID 1490;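 note: the enzyme is Sfp with the accession as filed and its product quenches rhodamine fluorescence; potency is the fitted concentration of half-maximal effect; 0% = enzyme reaction without inhibitor and -100% = no enzyme wells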
#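 Sfp 15 nM + cpd, 15 min RT; start w/ rhodamine-CoA 5 uM, BHQ-2-YbbR 12.5 uM (final); 50 mM Hepes pH 7.6, 10 mM MgCl2, 0.01% NP-40, 0.01% BSA; read 525/598 nm at 0 and 30 min.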
# ELG1 DNA repair = ELG1-dependent DNA repair inhibition; HEK293T ELG1-luciferase reporter, luminescence, 16 h; DNA damage induced by 5-fluorouridine; Potency, µM (top dose mostly 46.1 µM), for the others: at the top dose activity change, negative = inhibition, hits mostly inhibitors; 2.3% of 330,000 active; AID 504467; note: potency is the fitted concentration of half-maximal effect; nearly all actives have a fitted effect of over 55% in size
#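 5-Fluorouridine DNA damage + compound/DMSO, 2,000 cells/well, 16 h, 37 °C/5% CO2. ONE-Glo, 30 min RT, luminescence. Readout = decrease in reporter signal.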
# Active calls of the source: *; ? = inconclusive; . = no result given. Compounds with a hit are over-represented: about 5.5% of the library has one in this group of screens. Unless noted, calls come from the whole dose curve; as a rule, active = well fitted curve in the direction sought with a large enough effect; inconclusive = small, poorly fitted or top-dose-only effect, or another doubt; inactive = no such curve, though single readings can be large; an effect the other way counts as inactive or inconclusive. Unless noted, % is set by controls: 0 for no effect and ±100 for the full control effect.
SMILES,Giardia kill,Coupling enz,Sfp PPTase inh,ELG1 DNA repair
CCOc1ccc(C=Nc2cccc3ncccc23)cc1,9,-42*,?,17%
Nc1[nH]c(=O)nc2snnc12,-12,.,.,.
Cc1ccc(C2=NCCn3c2c2ccccc2[n+]3[O-])cc1,-90*,.,.,6%
CCC(C)NCCOCCOc1ccc(C)cc1OC (stereo not given),?,0,-30%,0%
COc1ccc(-n2cc(CNCCc3ncc(C)[nH]3)c(-c3ccccc3Cl)n2)cc1,-13,6,-5%,?
COCCCN1CCc2[nH]c(=S)[nH]c(=O)c2C1,4,0,50µM*,5%
COc1ccc([C@H]2CC(=O)C=C(c3cccc4c3sc3ccccc34)C2)cc1OC,-8,.,.,8.2µM*
N#Cc1c(NC2CCCCC2)nc(-c2ccco2)c2c1CCCC2,?,3,?,-3%
O=C(CN1C(=O)C(=O)N(C2CCCC2)C1=O)Nc1cc(Cl)ccc1[N+](=O)[O-],8,.,.,14%
COc1ccc2c(c1)c(/C=N/Nc1nc3ccccc3[nH]1)c(C)n2C,25,0,11µM*,?
CC(NC(=O)CSc1nc2c(c(C(F)(F)F)n1)CCc1ccccc1-2)c1ccccc1 (stereo not given),-1,0,16%,-22%
CCCCN(CC)S(=O)(=O)c1ccc(C(=O)N(CCCN(C)C)c2nc3cc(C)cc(C)c3s2)cc1,4,-2,50µM*,-13%
CCc1ccc(/C=C(\C)C(=O)c2c(C)cc(C)[nH]c2=O)cc1,-3,4,-9%,?
CN1CCN(c2ncc3ncc(=O)n(CCc4ccccc4)c3n2)CC1,.,4,23%,.
O=C(Nc1nc(-c2ccccn2)cs1)c1ccccc1-n1cnnn1,-10,-8,16µM*,2.6µM*
CC1(C)Cc2c(sc3ncn4c(=S)[nH]nc4c23)CO1,?,1,45µM*,-8%
CN(C)c1ccnc(C(=O)O)c1,2,0,56µM*,2%
CCc1cc2c(=O)n(Cc3ccco3)c(SCC(=O)NC3CCS(=O)(=O)C3)nc2s1 (stereo not given),-18,0,32µM*,-1%
Oc1cccc(Nc2nc(NCC3CCCO3)c3ccccc3n2)c1 (stereo not given),-3,-1,?,21µM*
CCOC(=O)c1c(C)n(OCc2ccccc2)c2ccc3nonc3c12,-9,-2,-20%,?
O=C1C=C(c2cc3ccccc3s2)CCC1,11,.,.,.
CC(=O)OCC1OC(C#Cc2ccc(Br)cc2)C=CC1OC(C)=O (stereo not given),.,-5,-9%,.
O=[N+]([O-])c1ccc(/C=N/Nc2nc(NCc3ccccc3)nc(N3CCOCC3)n2)cc1,0,-12,-9%,7.3µM*
O=C(C1=C(O)C(=O)N(CCc2ccccc2)C1c1ccncc1)c1cc2ccccc2o1 (stereo not given),1,16,-20%,?
C=CCn1c(SCC(N)=O)nnc1-c1ccccc1O,-8,1,-24%,-7%
SMILES,Giardia kill,Coupling enz,Sfp PPTase inh,ELG1 DNA repair
O=C(Nc1ncc([N+](=O)[O-])s1)c1cccs1,-87*,-6,11%,?
O=C(NCCc1ccccc1)C(c1cccs1)N(C(=O)CCl)c1ccc(Cl)cc1 (stereo not given),3,0,-14%,18µM*
O=C(CCN1CCOCC1)NNC(=S)NC(=O)c1ccccc1,-8,-12,45µM*,?
CC1=C(C(N)=O)C(c2ccccc2[N+](=O)[O-])n2ncnc2N1 (stereo not given),14,0,40µM*,-14%
O=C(Nc1cccc(Cl)c1)c1ccc(F)c(S(=O)(=O)N2CCN(c3ccccn3)CC2)c1,21,-2,3%,13µM*
COc1cccc(C2C=C(c3ccc(OC)cc3OC)Nc3nnnn32)c1 (stereo not given),-10,1,-12%,18µM*
S=C1SCN(Cc2cccnc2)CN1Cc1ccccc1,3,2,-20%,0%
O=C(Nc1ccc(N2CCN(C(=O)c3cccs3)CC2)cc1)c1cccc(F)c1,13,0,7%,15µM*
COc1ccc2cc(C3CC(c4ccco4)=NN3S(C)(=O)=O)c(Cl)nc2c1 (stereo not given),-1,4,50µM*,?
CC(OC(=O)C1CC1)C(=O)Nc1cccc(S(=O)(=O)N2CCOCC2)c1 (stereo not given),12,.,.,10%
CCOc1cccc(/C=C2\NC(=S)N(c3ccccc3)C2=O)c1O,-3,-9,2%,?
O=S(=O)(Nc1ccc(O)c2ccccc12)c1cccs1,2,-35*,?,9.2µM*
O=C(NCCc1ccc(F)cc1)Nc1ccccc1Cl,-3,.,6%,20%
Cc1cc(C)c2c(c1)[C@@H]1C=CC[C@@H]1[C@H](c1ccc(S(=O)(=O)N3CCOCC3)cc1)N2,-11,-4,10µM*,3%
CCCCCCCCCCCCCCCC(N)=O,.,0,10%,.
Cc1noc(C)c1C(=O)Nc1sc2c(c1C(N)=O)CCC2,5,0,13%,-21%
O=C(O)CN1C(=O)CC(c2ccccc2)CC1=O,6,0,13%,10%
C/C=C/C(=O)N1CC2(CC(c3cccc(NC(=O)/C(C)=C/C)c3)=NO2)C[C@H]1C(N)=O (stereo not given in full),9,1,12%,6%
CC(NCc1ccc(S(N)(=O)=O)cc1)C(=O)Nc1cc([N+](=O)[O-])ccc1Cl (stereo not given),2,2,5%,-1%
